Data from PubChem BioAssay (NCATS).
Inconclusive results are not listed. The source made the active and inactive calls. Unless noted, the call rests on the fitted dose curve; in most records, active means well fitted curve in the direction sought with a large enough effect; inconclusive means small, poorly fitted or top-dose-only effect, or another doubt; inactive means no such curve, though single readings can be large; an effect the other way counts as inactive or inconclusive.

How the values were obtained:
[1] = P-glycoprotein substrates identified in KB-8-5-11 adenocarcinoma cell line, qHTS therapeutic library screen (AID 1346987); further: potency means the concentration at half of the fitted maximal effect; nearly all actives have a fitted effect of over 65% in size
In short: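 Luminescence from CellTiter-Glo, read 5 min after addition, quantified survival of KB-8-5-11 (P-gp-overexpressing) cells exposed to compounds for 72 h. AC50 was derived from concentration-response curves.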

[2] = biological target: Calcium and integrin-binding protein 1 (Homo sapiens) (UniProt Q99828); assay: Primary qHTS for Identification of Calcium Integrin Binding Protein 1 (CIB1) Competitor (AID 1508620);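 further: GST tagged CIB1 binding a fluorescein labelled alphaIIb integrin peptide tracer; top concentration of the series differs between compounds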
Chain of Calcium and integrin-binding protein 1 (Homo sapiens) (Q99828 whole entry, looked up): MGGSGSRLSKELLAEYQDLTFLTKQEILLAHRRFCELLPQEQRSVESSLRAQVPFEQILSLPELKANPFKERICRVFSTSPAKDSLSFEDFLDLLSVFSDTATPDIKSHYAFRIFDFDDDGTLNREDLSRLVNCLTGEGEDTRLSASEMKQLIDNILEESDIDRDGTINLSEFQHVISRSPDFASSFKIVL
In short: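 CIB1-GST (1 uM final) and compound incubated 15 min at room temperature before adding FITC-alphaIIb peptide tracer (100 nM final). Competition for binding read by fluorescence polarization (ex 480, em 540) after another 15 min at room temperature.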

[3] = biological target: Cytochrome P450 2D6 (Homo sapiens) (UniProt P10635); assay: Cytochrome P450 family 2 subfamily D member 6 (CYP2D6) small molecule antagonists: luciferase biochemical (cell-free) qHTS assay (AID 1645840; active means well fitted curve in the direction sought with a large enough effect in the repeat runs; an effect the other way counts as inactive or inconclusive; further: potency means the concentration at half of the fitted maximal effect; nearly all actives have a fitted effect of over 55% in size)
Chain of Cytochrome P450 2D6 (Homo sapiens) (P10635 whole entry, looked up): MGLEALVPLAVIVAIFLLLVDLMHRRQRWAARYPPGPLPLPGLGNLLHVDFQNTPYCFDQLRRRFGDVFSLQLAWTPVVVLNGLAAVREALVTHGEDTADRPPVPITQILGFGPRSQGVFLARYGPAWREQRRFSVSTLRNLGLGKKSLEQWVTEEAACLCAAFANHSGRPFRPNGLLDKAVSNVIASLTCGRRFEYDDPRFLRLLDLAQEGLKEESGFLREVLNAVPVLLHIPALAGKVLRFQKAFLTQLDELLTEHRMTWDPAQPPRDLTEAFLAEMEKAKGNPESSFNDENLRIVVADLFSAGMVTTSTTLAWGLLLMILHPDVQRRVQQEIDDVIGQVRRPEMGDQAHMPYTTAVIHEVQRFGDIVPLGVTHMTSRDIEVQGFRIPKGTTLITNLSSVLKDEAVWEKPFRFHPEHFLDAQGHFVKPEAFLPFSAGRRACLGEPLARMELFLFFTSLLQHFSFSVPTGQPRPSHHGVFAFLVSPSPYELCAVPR
In short: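 P450-Glo CYP2D6 system: proluciferin substrate converted by enzyme to luciferin, read by luminescence proportional to activity. Enzyme-substrate mix with compound 10 min at room temperature, then NADPH regeneration 1 h before detection reagent.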

[4] = biological target: Glutathione peroxidase 1 (Homo sapiens) (UniProt P07203); assay: Primary qHTS Assay for Inhibitors of Recombinant Selenoprotein Glutathione Peroxidase 1 (GPX1) (AID 1845191); further: nearly all actives have a fitted effect of over 65% in size
Chain of Glutathione peroxidase 1 (Homo sapiens) (P07203 whole entry, looked up): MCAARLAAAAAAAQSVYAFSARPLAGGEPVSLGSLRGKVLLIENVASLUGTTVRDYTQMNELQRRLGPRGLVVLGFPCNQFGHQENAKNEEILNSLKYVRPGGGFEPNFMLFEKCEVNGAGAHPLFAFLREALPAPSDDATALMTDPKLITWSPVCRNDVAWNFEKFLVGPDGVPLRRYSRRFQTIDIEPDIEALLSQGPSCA
In short: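 NADPH consumption tracked by fluorescence at 340/450 nm between t=0 and t=15 min, room temperature. Final mix: 10 nM GPX1, 100 nM glutathione reductase, 1 mM GSH, 0.5 mM NADPH, 0.5 mM cumene hydroperoxide, 0.01% BSA; 30 min compound–enzyme preincubation.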

[5] = biological target: Phospholipid hydroperoxide glutathione peroxidase GPX4 (Homo sapiens) (UniProt P36969); assay: Primary qHTS Assay for Inhibitors of Recombinant Selenoprotein Glutathione Peroxidase 4 (GPX4) (AID 1845192); further: nearly all actives have a fitted effect of over 65% in size
Chain of Phospholipid hydroperoxide glutathione peroxidase GPX4 (Homo sapiens) (P36969 whole entry, looked up): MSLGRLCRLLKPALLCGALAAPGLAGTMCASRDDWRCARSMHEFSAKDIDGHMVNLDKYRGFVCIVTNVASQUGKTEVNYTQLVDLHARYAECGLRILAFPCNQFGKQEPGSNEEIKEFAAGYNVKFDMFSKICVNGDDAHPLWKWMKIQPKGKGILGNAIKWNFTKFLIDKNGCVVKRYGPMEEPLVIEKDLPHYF
In short: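 NADPH consumption followed by fluorescence at 340/450 nm, t=0 and after 15 min at room temperature. Reaction started with cumene hydroperoxide (0.5 mM final) after 30 min compound–GPX4 preincubation; final 200 nM GPX4, 100 nM GR, 1 mM GSH, 0.5 mM NADPH.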

[6] = biological target: Luciferin 4-monooxygenase (Photinus pyralis) (UniProt P08659); assay: Primary firefly luciferase (FLuc) qHTS assay for identification of artifact compounds. (AID 1845220); details: outcome: dose series up to 54.1 µM unless noted; further: nearly all actives have a fitted effect of over 60% in size
In short: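 Compounds sat 15 min at room temperature with 10 uM luciferin and 10 uM ATP (pH 7.6 Tris acetate). Firefly luciferase (10 nM final) was then added, and luminescence was read 5 min later. Data normalized to no-enzyme and DMSO controls were Hill-fitted.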

[7] = Primary fluorescence-based thiol-reactive (MSTI) qHTS assay for identification of artifact compounds. (AID 1845221);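 further: thiol-reactive compounds lower the probe fluorescence signal; nearly all actives have a fitted effect of over 65% in size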
In short: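 Curve-fitted percent inhibition (4-parameter Hill) derived from fluorescence, Ex 525/Em 598 nm, scaled with Acetyl-MSTI and MSTI; 1 h incubation at room temperature.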

[8] = tested on: Nanoluciferase (engineered Oplophorus gracilirostris luciferase); assay: Primary Nanoluciferase (NLuc) qHTS assay for identification of artifact compounds. (AID 1845222)
In short: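 Luminescence from secreted NLuc (filtered, 1:55-diluted S16 cell medium) read 5 min after Nano-Glo substrate; compounds preincubated 15 min, RT. Hill fits of inhibition normalized to DMSO and no-enzyme.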

C33A = assay: Primary qHTS to identify gynecologic anti-cancer compounds using libraries of approved drugs and bioactive compounds (AID 1345084); details: Gynecologic cancer cell panel viability, ATPlite luminescence, 48 h; series mostly up to 57.5 µM; further: nearly all actives have a fitted effect of over 55% in size
In short: (§1)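 Cytotoxicity screen measuring ATP content by luciferase luminescence. Each compound is applied at five concentrations for 48 h at 37 C with 5% CO2.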

CAOV3 = assay: as above; details: Gynecologic cancer cell panel viability, ATPlite luminescence, 48 h; series mostly up to 57.5 µM
In short: as §1

CASKI = assay: as above; details: Gynecologic cancer cell panel viability, ATPlite luminescence, 48 h; series mostly up to 57.5 µM
In short: as §1

Es-2 = assay: as above; details: Gynecologic cancer cell panel viability, ATPlite luminescence, 48 h; series mostly up to 57.5 µM
In short: as §1

HeLa = assay: as above; details: Gynecologic cancer cell panel viability, ATPlite luminescence, 48 h; series mostly up to 57.5 µM
In short: as §1

Hek293T = assay: as above; details: Gynecologic cancer cell panel viability, ATPlite luminescence, 48 h, control line for the selectivity index; series mostly up to 57.5 µM
In short: as §1

JEG-3 = assay: as above; details: Gynecologic cancer cell panel viability, ATPlite luminescence, 48 h; series mostly up to 57.5 µM
In short: as §1

OV90 = assay: as above; details: Gynecologic cancer cell panel viability, ATPlite luminescence, 48 h; series mostly up to 57.5 µM
In short: as §1

PA-1 = assay: as above; details: Gynecologic cancer cell panel viability, ATPlite luminescence, 48 h; series mostly up to 57.5 µM
In short: as §1

Tov-21-G = assay: as above; details: Gynecologic cancer cell panel viability, ATPlite luminescence, 48 h; series mostly up to 57.5 µM
In short: as §1

Tov112D = assay: as above; details: Gynecologic cancer cell panel viability, ATPlite luminescence, 48 h; series mostly up to 57.5 µM
In short: as §1

[9] = Cytotoxicity counterscreen for inhibitors of SARS-CoV-2 cell entry (AID 1645845; calls by dose curve; further: nearly all actives have a fitted effect of over 50% in size)
In short: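 ATP-content luminescence (ATPLite 1step, 15 min RT) read after 48 h compound exposure of Expi293F cells stably expressing human ACE2; normalized to cells-only wells and media-only wells.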

CRL-7250 = normal cell line; assay: qHTS assay to identify novel small-molecules to repurpose for Merkel cell carcinoma treatment (AID 1296009); details: MCC and control cell lines, CellTiter-Glo viability, 72 h; series mostly up to 92 µM; further: nearly all actives have a fitted effect of over 60% in size
In short: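 Cell viability, measured as CellTiter-Glo luminescence, was normalized between DMSO and no-cell wells. The cells had been exposed to 8- or 11-point compound dilutions for 72 hr at 37 degree celsius.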

[10] = tested on: Zika virus NS2B-NS3 protease (linked construct); assay: Primary screen NINDS Rhodamine qHTS for Zika virus inhibitors (AID 1347160); further: nearly all actives have a fitted effect of over 55% in size
In short: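 Single-chain NS2B-NS3 protease, 25 nM, pH 8.0; compounds preincubated 15 min. Activity: Rhodamine110 release from 1.5 microM substrate over 15 min, room temperature, data fitted to 4-parameter Hill.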

[11] = Primary qHTS for inhibitors of nuclear receptor binding SET domain protein 2 (NSD2) in an RCH-ACV wild type WT cells (2C) (AID 1645877); further: potency means the concentration at half of the fitted maximal effect; nearly all actives have a fitted effect of over 70% in size
[12] = Primary qHTS to identify inhibitors of SARS-CoV-2 cell entry (AID 1645846; calls by dose curve; further: nearly all actives have a fitted effect of over 45% in size); details: activity change, negative = inhibition: at 57.1 µM (top of the series) unless noted
In short: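 Data are normalized to wells receiving SARS-CoV-2-S pseudoparticles and those given bald particles. Entry signal was luciferase luminescence in stable hACE2 Expi293F cells, 48 hr post-infection, after 1 hr compound pretreatment.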

[13] = tested on: Zika virus NS2B-NS3 protease (unlinked complex); assay: Primary screen GU Rhodamine qHTS for Zika virus inhibitors: Unlinked NS2B-NS3 protease assay (AID 1347159); further: nearly all actives have a fitted effect of over 60% in size
In short: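 Unlinked NS2B/NS3, 25 nM; Rhod110 peptide, 1.5 microM; compounds, up to 114 microM. Reaction run 15 min at RT in 10 mM Tris-HCl pH 8.0, 0.01% Tween 20; kinetic fluorescence change fitted with a 4-parameter Hill model.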

[14] = biological target: Cytochrome P450 2C9 (Homo sapiens) (UniProt P11712); assay: Cytochrome P450 family 2 subfamily C member 9 (CYP2C9) small molecule antagonists: luciferase biochemical (cell-free) qHTS assay (AID 1645842; active means well fitted curve in the direction sought with a large enough effect in the repeat runs; an effect the other way counts as inactive or inconclusive; further: nearly all actives have a fitted effect of over 55% in size)
Chain of Cytochrome P450 2C9 (Homo sapiens) (P11712 whole entry, looked up): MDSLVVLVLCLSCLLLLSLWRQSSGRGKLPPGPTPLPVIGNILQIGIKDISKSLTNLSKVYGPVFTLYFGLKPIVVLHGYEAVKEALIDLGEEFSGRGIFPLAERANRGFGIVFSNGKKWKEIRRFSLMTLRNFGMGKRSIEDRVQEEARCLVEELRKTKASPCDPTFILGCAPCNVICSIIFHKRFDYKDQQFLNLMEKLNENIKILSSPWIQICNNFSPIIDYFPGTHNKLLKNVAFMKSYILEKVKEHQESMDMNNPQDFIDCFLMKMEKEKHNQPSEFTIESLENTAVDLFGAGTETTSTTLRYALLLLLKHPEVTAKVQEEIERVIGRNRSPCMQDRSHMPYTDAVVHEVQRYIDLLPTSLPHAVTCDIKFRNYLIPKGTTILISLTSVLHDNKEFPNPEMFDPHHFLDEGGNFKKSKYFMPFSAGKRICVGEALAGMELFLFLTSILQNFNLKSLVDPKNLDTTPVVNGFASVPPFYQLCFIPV
In short: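 P450-Glo CYP2C9 system: proluciferin substrate with enzyme in mix containing 0.4% BSA, 10 min at room temperature, then NADPH regeneration solution added and incubated 1 h at 37C. Detection reagent stopped reaction; luminescence read after 20 min as RLU.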

[15] = Primary redox qHTS assay for identification of artifact compounds. (AID 1845223)
In short: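 Redox-cycling detection via DTT (250 uM final) oxidation coupled to Amplex Red (25 uM)/HRP (250 mU/mL) in HBSS. 15 min preincubation plus 30 min after DTT, room temperature. Ex/Em 525/598 nm; 4-parameter Hill fit against DMSO and 10 uM DA3003.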

SKOV3 = assay: Primary qHTS to identify gynecologic anti-cancer compounds using libraries of approved drugs and bioactive compounds (AID 1345084); details: Gynecologic cancer cell panel viability, ATPlite luminescence, 48 h; series mostly up to 57.5 µM; further: nearly all actives have a fitted effect of over 55% in size
In short: as §1

C[C@@H](CN1CCC(n2c(=O)[nH]c3cc(Br)ccc32)CC1)NC(=O)[C@@H]1C[C@H]1c1ccccc1
active: Potency [1] 20.6 µM | Potency [3] 13.5 µM
inactive: Potency [2] | Potency [4] | Potency [5] | outcome [6] | Potency [7] | Potency [8] | Potency (C33A) | Potency (CAOV3) | Potency (CASKI) | Potency (Es-2) | Potency (HeLa) | Potency (Hek293T) | Potency (JEG-3) | Potency (OV90) | Potency (PA-1) | Potency (Tov-21-G) | Potency (Tov112D)

CCNC1(C(N)=O)CCN(c2ncnc3c2nc(-c2ccccc2Cl)n3-c2ccc(Cl)cc2)CC1
inactive: Potency [9] | Potency (CRL-7250)

C=CC(C)(C)C12C=C(O)C(=O)N3/C(=C\c4cnc[nH]4)C(=O)NC31N(OC)c1ccccc12 (configuration not stated)
active: Potency [1] 7.96 µM | Potency [11] 10 µM
inactive: Potency [10] | Potency [4] | Potency [5] | outcome [6] inactive [at 25.7 µM] | Potency [8] | Potency (C33A) | Potency (CAOV3) | Potency (CASKI) | Potency (Es-2) | Potency (HeLa) | Potency (JEG-3) | Potency (OV90) | Potency (Tov-21-G) | Potency (Tov112D)

Cc1cccc(Oc2cnc(=O)[nH]c2)c1
-20%: activity change, negative = inhibition [12]
inactive: Potency [9] | Potency (CRL-7250)

C=C1C(=O)OC(CCCCCCCC)C1C(=O)O (configuration not stated)
inactive: Potency [9] | Potency (CRL-7250)

COc1ccc2cc(OCC3(C(=O)O)CN(C(=O)c4ccc(F)cc4)C3)ccc2c1
inactive: Potency [9] | Potency (CRL-7250)
-2.33%: activity change, negative = inhibition [12]

FC(F)(F)c1ccc(N2CCNCC2)nc1Cl
active: Potency [3] 15.1 µM
inactive: Potency [13] | Potency [10] | Potency [2] | Potency [14] | Potency [4] | Potency [5] | outcome [6] | Potency [7] | Potency [8] | Potency [15] | Potency (C33A) | Potency (CAOV3) | Potency (CASKI) | Potency (Es-2) | Potency (Hek293T) | Potency (JEG-3) | Potency (OV90) | Potency (PA-1) | Potency (SKOV3) | Potency (Tov-21-G) | Potency (Tov112D)
